Assays:
Conditions in all cases: concentration: 1 μM,replicates: in singlicate; n = 1
[1] = test system: NEK11
[2] = test system: NEK1
[3] = test system: NEK2
[4] = test system: NEK3
[5] = test system: NEK4
[6] = test system: NEK5
[7] = test system: NEK6
[8] = test system: NEK7
[9] = test system: NEK9
[10] = test system: T1, NIK
T1 construct: gene MAP3K14
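Note: KINOMEscan kinase panel screen.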

Row | Structure (SMILES) | %Inh [1] [%] | %Inh [2] [%] | %Inh [3] [%] | %Inh [4] [%] | %Inh [5] [%] | %Inh [6] [%] | %Inh [7] [%] | %Inh [8] [%] | %Inh [9] [%] | %Inh [10] [%]
1 | CSc1nccc(-c2c(-c3ccc(F)cc3)ncn2CCCN2CCOCC2)n1.Cl [SB-217146] | 0 | 0 | 0 | 38 | 0 | 0 | 0 | 8 | 0 | 33
2 | Cc1cccc2c(-c3ccncc3)c(-c3ccc(F)cc3)nn12.Cl [GW461487] | 4 | 0 | 0 | 0 | 0 | 16 | 0 | 0 | 15 | 10
3 | COc1cccc(CNC(=O)NC2CCN(c3ccnc(Nc4cc(OC)c(OC)c(OC)c4)n3)C2)c1 (stereo not drawn) [GSK1379765] | 15 | 0 | 0 | 45 | 31 | 95.9 | 0 | 15 | 31 | 30
4 | CNC(=O)c1ccccc1Nc1nc(Nc2cccc(CS(C)(=O)=O)c2)ncc1C.O=CO [GSK1520489] | 66 | 71 | 78 | 86 | 70 | 100 | 83 | 94.9 | 78 | 23
5 | C[C@@H]1CNc2c(sc3ccc4nc(-c5ccncc5)ccc4c23)C(=O)N1 | 0 | 0 | 0 | 30 | 0 | 0 | 3 | 5 | 0 | 90.3
6 | Cn1ccc2ncnc(Oc3ccc(NC(=O)Nc4cnn(C(C)(C)C)c4)c(Cl)c3)c21 | 0 | 0 | 0 | 12 | 0 | 6 | 2 | 0 | 0 | 0
7 | Cc1cccc(-c2nc(Nc3ccncc3)c3sccc3n2)n1 [GW869641] | 31 | 0 | 5 | 10 | 14 | 4 | 16 | 3 | 14 | 0
8 | c1ccc(Oc2ccc(Nc3ccnc4ccc(-c5ccccn5)cc34)cc2)cc1 [GW407034] | 0 | 0 | 0 | 9 | 28 | 0 | 1 | 0 | 0 | 9
9 | CCCC(=O)Nc1n[nH]c2ncccc12 [SB-601436] | 4 | 0 | 0 | 0 | 0 | 0 | 0 | 13 | 0 | 10
10 | CC(=O)Nc1nc2cnc(Nc3cc(NC(=O)c4cccc(CC(C)(C)C#N)c4)ccc3C)nc2s1 | 0 | 13 | 6 | 30 | 0 | 0 | 13 | 5 | 5 | 0
11 | NC(=O)Nc1sc(-c2ccc(F)cc2)cc1C(N)=O [GW789449] | 0 | 0 | 0 | 47 | 19 | 36 | 13 | 0 | 0 | 37
12 | Cn1ccc2ncnc(Oc3ccc(NC(=O)Nc4cccc(C(F)(F)F)c4)c(F)c3)c21 | 0 | 0 | 15 | 17 | 0 | 7 | 27 | 0 | 0 | 0
13 | CC(C(=O)NC1CCN(c2ccnc(Nc3ccc(F)cc3)n2)C1)c1ccc(Cl)cc1 (stereo not drawn) [GSK1379713] | 25 | 0 | 0 | 0 | 0 | 15 | 0 | 28 | 34 | 11
14 | O=C(Nc1ccccc1)c1cccc(Oc2ccc3nccn3n2)c1 | 20 | 0 | 2 | 17 | 0 | 12 | 0 | 0 | 0 | 34
15 | CN1CCN(CCCNc2nccc(-c3c(-c4ccc(F)cc4)nn4cc(C(N)=O)ccc34)n2)CC1 [GW622475] | 0 | 0 | 8 | 6 | 10 | 15 | 0 | 25 | 41 | 5
16 | COc1cccc(OC)c1C(=O)Nc1cccc(-c2nn3ccccc3c2-c2ccnc(Nc3cccc(F)c3)n2)c1 [GSK361065] | 0 | 0 | 4 | 7 | 0 | 10 | 17 | 0 | 0 | 0
17 | COc1cc(Nc2nccc(N3CCC(NC(=O)c4cccc(C#N)c4)C3)n2)cc(OC)c1OC (stereo not drawn) [GSK1379751] | 0 | 33 | 13 | 34 | 2 | 97.1 | 33 | 11 | 0 | 27

Row | Structure (SMILES) | %Inh [1] [%] | %Inh [2] [%] | %Inh [3] [%] | %Inh [4] [%] | %Inh [5] [%] | %Inh [6] [%] | %Inh [7] [%] | %Inh [8] [%] | %Inh [9] [%] | %Inh [10] [%]
18 | Cc1nnc(-c2ccc3occ(-c4ccc(S(C)=O)cc4)c3n2)o1 (stereo not drawn) | 0 | 0 | 0 | 23 | 0 | 0 | 0 | 0 | 0 | 0
19 | NC(=O)c1ccc(-c2cc3ncnc(SCC(=O)O)c3s2)cc1 | 0 | 0 | 0 | 35 | 0 | 0 | 7 | 0 | 0 | 0
20 | Cc1ccc(C(=O)Nc2ccc(Oc3ccc4nc(NC(=O)C5CC5)cn4c3)c(F)c2)c(=O)n1-c1ccccc1 | 0 | 0 | 5 | 0 | 0 | 0 | 0 | 0 | 0 | 0
21 | CS(=O)(=O)Nc1ccc(-c2ccnc3[nH]ccc23)cc1 [GSK993273] | 17 | 15 | 0 | 4 | 16 | 2 | 0 | 10 | 14 | 22
22 | COC(=O)c1cccc(NC(=O)NC2CCN(c3ccnc(Nc4cc(OC)c(OC)c(OC)c4)n3)C2)c1 (stereo not drawn) [GSK1379767] | 0 | 52 | 22 | 17 | 0 | 100 | 0 | 37 | 26 | 32
23 | CS(=O)c1ccc(-c2coc3ccc(-c4n[nH]c(=O)o4)cc23)cc1 (stereo not drawn) | 0 | 0 | 0 | 15 | 0 | 0 | 0 | 19 | 0 | 0
24 | O=C(Nc1ccc(Oc2ccc3nc(NC(=O)C4CC4)cn3n2)c(F)c1)c1cccn(-c2ccccc2)c1=O | 0 | 0 | 0 | 8 | 0 | 54 | 6 | 0 | 0 | 0
25 | CCn1c(-c2nonc2N)nc2cncc(CNC3CCNCC3)c21.Cl [SB-747651] | 11 | 0 | 0 | 15 | 28 | 2 | 0 | 6 | 38 | 13
26 | COc1cccc(C2=C(Nc3cccc(Cl)c3)C(=O)NC2=O)c1 [SB-341556] | 0 | 0 | 13 | 5 | 29 | 0 | 0 | 5 | 1 | 26
27 | COc1cc2c(Nc3ccc(NC(=O)c4ccccc4)cc3)ncnc2cc1OCCCN1CCOCC1 [GSK301329] | 0 | 0 | 0 | 0 | 22 | 0 | 0 | 0 | 13 | 9
28 | CC(=O)Nc1ccc(-c2cc3ncnc(SCC(=O)O)c3s2)cc1 | 0 | 0 | 1 | 12 | 6 | 0 | 4 | 1 | 5 | 11
29 | COC(=O)Nc1nc2cc(Oc3ccc(NC(=O)Nc4cc(C(F)(F)F)ccc4Cl)cc3)ccc2[nH]1.Cl [GW697465] | 29 | 0 | 0 | 0 | 3 | 0 | 0 | 0 | 28 | 0
30 | COc1ccc(Nc2nccc(N3CCC(NC(=O)c4cccc(C#N)c4)C3)n2)cc1 (stereo not drawn) [GSK1379730] | 0 | 0 | 0 | 0 | 3 | 12 | 30 | 0 | 0 | 0
31 | CN(c1ccccc1CNc1nc(Nc2ccc3c(c2)CC(=O)N3)ncc1C(F)(F)F)S(C)(=O)=O | 0 | 0 | 0 | 32 | 0 | 0 | 26 | 64 | 53 | 0
32 | Cn1ccc2ncnc(Oc3ccc(NC(=O)Nc4cncc(C(F)(F)F)c4)c(Cl)c3)c21 | 0 | 0 | 0 | 13 | 0 | 0 | 0 | 0 | 0 | 0
33 | FC(F)(F)c1cc(Br)cc(Nc2nccc(-c3cnn4ncccc34)n2)c1 [GW810578] | 0 | 0 | 1 | 15 | 2 | 30 | 51 | 60 | 15 | 21
